Shown are actives, neighbours in structure and some others; about 5.9% of the full set was active somewhere.
TrxR1 substrate – is turned over as a substrate by rat TrxR1; O89049; purified TrxR1 substrate turnover, NADPH consumption readout; Potency, µM (series often up to 114 µM), for the others: at the highest dose activity change, negative = substrate turnover; 0.01% of 390,000 active; AID 588456; also: potency is read from the fitted curve at half-maximal effect; nearly all actives have a fitted effect of over 50% in size
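Rat TrxR1, dispensed at 90 nM, was prereduced with 400 uM NADPH (final) for 5 min at ~22 deg C, then incubated with compound 15 min before 400 uM selenite. A first-read NADPH fluorescence drop versus no-compound background flagged substrates.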
RORgamma inh – blocks mouse ROR gamma transcriptional activity | P51450 | Drosophila S2 Gal4-RORgamma UAS-luciferase reporter, 20 h | Potency, µM (titrated, usually from 53.6 µM), for inactives: at the top dose activity change, negative = inhibition, actives largely listed as inhibitors | 5.4% of 310,000 active; also: potency is read from the fitted curve at half-maximal effect; nearly all actives have a fitted effect of over 60% in size
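Drosophila S2 cells stably expressing Gal4-DBD/mouse RORγ fusion under metallothionein promoter plus UAS-luciferase; compound 1 h, then 700 uM CuSO4 induction for 20 h at ambient temperature; inhibition read as reduced luminescence.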
Gal4-VP16 FLuc – Gal4-VP16 reporter inhibition counter-screen | 3.5% of 310,000 active | Potency, µM (top dose mostly 53.6 µM), without a hit: top-dose activity, negative = inhibition, most hits filed as inhibitors | AID 2546 | Drosophila S2 Gal4-VP16 UAS-luciferase, luminescence, 20 h;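 also: Gal4-VP16 expression switched on by copper sulfate through the metallothionein promoter; potency is read from the fitted curve at half-maximal effect; nearly all actives have a fitted effect of over 50% in size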
GALK inh – inhibitors of human galactokinase; Purified GALK, Kinase-Glo residual ATP luminescence; Potency, µM (doses to about 57.5 µM), for the others: at the highest dose activity change, negative = inhibition, usual class: inhibitors; 0.007% of 270,000 active; also: potency is read from the fitted curve at half-maximal effect
Target sequence (P51570 whole entry, looked up): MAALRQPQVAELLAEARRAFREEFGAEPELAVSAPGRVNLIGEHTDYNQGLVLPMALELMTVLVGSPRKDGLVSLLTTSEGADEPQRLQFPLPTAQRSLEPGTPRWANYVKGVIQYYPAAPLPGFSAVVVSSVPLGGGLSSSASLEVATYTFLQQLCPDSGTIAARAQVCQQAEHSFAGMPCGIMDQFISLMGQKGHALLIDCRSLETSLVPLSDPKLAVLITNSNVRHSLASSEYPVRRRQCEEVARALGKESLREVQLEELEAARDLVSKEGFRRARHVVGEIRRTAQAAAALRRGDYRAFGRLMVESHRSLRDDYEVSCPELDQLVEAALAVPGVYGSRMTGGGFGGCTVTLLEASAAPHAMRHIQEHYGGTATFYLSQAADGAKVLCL
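ATP-depletion format; final 35 uM ATP, 100 uM D-galactose, 5 nM enzyme; pH 8.0 HEPES/Mg2+ buffer; 60 min RT; luminescence read 10 min after detection reagent.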
FBPA coupling cs – coupling enzyme interference in Giardia aldolase counter-screen; 0.67% of 290,000 active; activity change, negative = inhibition, % at 58.2 µM, hits read low; coupling enzyme system counterscreen, AmpLite Red fluorescence; in the data active = activity change below about -30%
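Final compound at 57.5 uM, incubated 10 min at RT with coupling enzyme reagent (glyceraldehyde-3-phosphate), then 20 min with substrate and AmpLite Red detection. Fluorescence read at 525/598 nm; tests interference with the coupling assay, not aldolase inhibition.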
TrxR1 inh – rat TrxR1 inhibition. O89049. recombinant rTrxR1, NADPH fluorescence consumption, selenite substrate. Potency, µM (highest dose often 114 µM), for inactives: at the top dose activity change, negative = inhibition, hits mostly inhibitors. 1% of 390,000 active; also: potency is read from the fitted curve at half-maximal effect; nearly all actives have a fitted effect of over 65% in size
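Rat TrxR1 (90 nM in the dispensed reagent) was pre-reduced with 400 uM NADPH for 5 min at room temperature, then incubated with compound for 15 min. After 400 uM selenite was added, NADPH fluorescence (Ex 340/Em 450 nm) was followed for 8 min.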
* marks the source's active call; other numbers are inactive results; ? = inconclusive; . = no result shown; ! = not active in a repeat; [ ] = dose if it differs, or a comment. Unless noted, calls follow the shape of the dose curve; as a rule, active = well fitted curve in the direction sought with a large enough effect; inconclusive = small, poorly fitted or top-dose-only effect, or another doubt; inactive = no such curve, though single readings can be large; an effect the other way counts as inactive or inconclusive. % is scaled to controls: 0 for no effect and ±100 for the full control effect.

SMILES	TrxR1 substrate	RORgamma inh	Gal4-VP16 FLuc	GALK inh	FBPA coupling cs	TrxR1 inh
CCc1noc(C)c1C(=O)OC(C)C(=O)c1c(C)[nH]c2ccccc12 (stereo unspecified)	-7.5%	.	.	.	.	5.0%
O=c1c2ccccc2nc(-c2cccc(Cl)c2)n1O	2.9%	1.4%[0.365 µM]	.	-4.3%	-0.5	-2.1%
CCOC(=O)c1ccc(NC(=O)Cn2ncc(Cl)c(Cl)c2=O)cc1	3.9%	?	10µM*	0.2%	0.0	?
S=c1c2c(nc3nc[nH]n13)CCC2	-6.0%	?	0.891µM*	0.5%	-36.4*	?
COc1ccc(C(=O)NCS(=O)(=O)c2ccc(C)cc2)cc1	2.9%	-16.7%	4.8%	-1.2%	5.5	28.2µM*
NS(=O)(=O)c1ccc(NC(=S)Nc2ccn(Cc3cccc4ccccc34)n2)cc1	-0.8%[57.1 µM]	10µM*	?	-1.6%	0.8	12.6µM*
O=C(CSc1nc(=O)n2ccccc2n1)N1CCN(c2ccccc2)CC1	-6.0%[57.1 µM]	.	.	.	.	-7.1%[57.1 µM]
COC(=O)C(c1ccccc1Cl)N1CCc2sccc2C1 (stereo unspecified)	.	3.55µM*!	?	.	-13.1	.
N#Cc1c(N)sc(=S)c2c1CCCCC2	-23.1%[11.4 µM]	-15.3%	-4.0%[0.365 µM]	0.4%	-32.7*	-68.6%[57.1 µM]
CC(C)[C@H]1COC(c2cccc([N+](=O)[O-])c2)=N1	.	18.5%[96.6 µM]	-8.0%[96.6 µM]	.	-0.9	.
Cc1cccc(NC(=O)C(=O)NNC(=O)c2ccc(C(C)(C)C)cc2)c1	-1.6%	?	10µM*	-3.4%	8.4	6.8%
O=S1(=O)C=C(Sc2nc3ccccc3s2)c2ccccc21	0.2%[57.1 µM]	4.47µM*	2.82µM*	0.2%	0.8	2.51µM*
Cc1nc2c(-c3ccccc3)c(C)[nH]n2c(=O)c1Cc1ccccc1	12.4%	2.82µM*	7.08µM*	-1.8%	0.4	22.5%[57.1 µM]
S=C(CN1CCCC1=S)NCCc1ccccc1	2.5%	7.94µM*	?	10.4%	2.8	7.4%
O=C1NN=COc2ccccc21	9.3%	12.6µM*	-5.1%	0.8%	0.7	21.9%
CCOc1ccc(NC(=S)N2CCCN(Cc3cccc(Cl)c3)C2)cc1	2.3%	?	4.8%	7.0%	0.2	15.8%
COc1cc(/C=N/n2nnnc2N)ccc1OC(C)=O	-2.2%[57.1 µM]	-14.3%	1.4%	8.6%	1.4	1.6%[57.1 µM]
COc1cccc(NC(=S)N(CCN(C)C)C(C)c2cccnc2)c1 (stereo unspecified)	-2.5%	-27.4%	3.9%[10 µM]	0.1%	3.8	7.8%[57.1 µM]
COc1cc2c(cc1NC(=O)COC(=O)c1ccccc1)oc1ccccc12	.	-26.9%	-1.6%	3.7%	0.5	.
OC(COc1ccc(F)cc1)CN1CCN(CC(O)COc2ccc(F)cc2)CC1 (stereo unspecified)	4.0%	-28.5%	-1.0%	-3.8%	2.6	15.6%
CCOC(=O)c1cc(-c2ccccc2)sc1NC(=O)c1cc(OC)c(OC)c(OC)c1	143.6%	-6.8%[10 µM]	-2.3%	-0.4%	2.7	-24.8%
Cc1cc(=O)n(CCO)c(O)c1C#N	-8.9%	-4.0%	0.9%	-0.9%	-46.1*	?
O=C1c2ccccc2C(=O)C12OC2c1ccc(Cl)cc1Cl (stereo unspecified)	1.8%	10µM*	?	-3.7%	-0.3	-23.1%
Cc1ccc(NC2=C(c3ccc(C(F)(F)F)cc3)C(=O)c3ccccc32)cc1C	-5.7%	.	.	.	.	?
Oc1cc(OCc2ccccc2)ccc1-c1[nH]ncc1-c1ccccc1	-1.6%	10µM*	?	1.3%	-6.5	19.1%
SMILES	TrxR1 substrate	RORgamma inh	Gal4-VP16 FLuc	GALK inh	FBPA coupling cs	TrxR1 inh
O=C(CC1Sc2ncnn2C1=O)Nc1ccc(Cl)cc1 (stereo unspecified)	8.2%[57.1 µM]	?	?	-0.8%	2.4	?
COc1ccc(NC(=O)COC(=O)CNS(=O)(=O)c2ccc(C)cc2)c(OC)c1	3.9%[57.1 µM]	-9.7%	-5.0%	.	2.7	5.0%[57.1 µM]
Cc1cc(N2CCCCC2)nc(NCc2ccccc2)n1	-3.5%	20µM*	?	1.6%	-2.8	?
CCN1CCN(C(=O)CS(=O)Cc2nc(-c3cccc(C)c3)oc2C)CC1 (stereo unspecified)	11.6%	-15.7%	6.0%	2.3%	1.6	?
COc1ccc(CC(=O)NCc2n[nH]c(=S)n2-c2ccc(Br)cc2)cc1	2.9%[57.1 µM]	-25.3%	-0.9%	-0.5%	2.9	-11.3%[57.1 µM]
COc1ccc(C(=O)N/N=C/c2cccc3cccnc23)cc1	-13.2%	0.562µM*	2.24µM*	-3.0%	-9.1	-12.1%
N#Cc1c(-c2ccncc2)c2c([nH]c1=S)CCCC2	6.3%[57.1 µM]	19.5%	-9.8%	-0.2%	-35.7*	?
CC(=O)Oc1ccccc1N(C(C)=O)S(=O)(=O)c1ccc2ccccc2c1	6.1%[57.1 µM]	?	-4.0%	3.7%	1.0	17.3%[57.1 µM]
Cc1nc2n(n1)C(O)c1cc([N+](=O)[O-])ccc1S2 (stereo unspecified)	.	12.5%	4.4%	8.5%	-2.6	.
COC(=O)N1C(=O)[C@](Cc2ccccc2)(c2ccccc2)N1C(=O)OC	-4.1%	12.4%	-2.9%	.	-2.1	3.98µM*
O=S(=O)(Nc1ccc(O)c(Sc2nc3ccccc3s2)c1)c1cccc2ccccc12	5.9%	?	7.94µM*	-1.0%	-3.7	3.0%
O=C(Nc1ccc(NC(=S)NC(=O)c2cccs2)cc1)c1ccccc1	2.4%	7.94µM*	15.8µM*	1.1%	-0.8	-21.1%
O=C(NC(=S)N1CCN(C(c2ccccc2)c2ccccc2)CC1)c1ccc(S(=O)(=O)N2CCOCC2)cc1	2.0%	0.316µM*	0.0282µM*	0.0%	0.1	-2.5%
O=C(CNC(=O)c1ccccc1)NCC(=O)OCC(=O)c1ccccc1Cl	12.5%	.	.	0.9%	0.2	28.2%
FC(F)(F)c1cnc(Sc2nc3nccc(-c4ccc(Cl)cc4)n3n2)c(Cl)c1	66.9%	?	?	-1.0%	-55.4*	3.4%
CCN(CC)c1ccc(CNc2nc3ccccc3n2CCN2CCOCC2)cc1	0.8%[57.1 µM]	11.2µM*	-13.5%	0.0%	-0.5	12.8%[57.1 µM]
CC(C)C1(C(C)C)OC(=O)c2ccccc21	16.5%[57.1 µM]	-12.5%	-16.4%	1.9%	1.7	2.9%[57.1 µM]
CCn1cc(C=C2C(=O)c3ccccc3C2=O)c2ccccc21	-4.2%	15.2%	6.8%	0.4%	1.1	-6.2%
Cc1ccc(C(=O)CC(C(=O)O)n2cnc([N+](=O)[O-])n2)cc1 (stereo unspecified)	-6.7%	2.4%	-6.6%	2.1%	0.0	31.6µM*
CSc1nsc(SCC(=O)NCc2ccc(C)cc2)n1	9.1%[57.1 µM]	-2.5%	-6.5%	-3.9%	1.7	18.3%[57.1 µM]

Screens from PubChem BioAssay.
